# Reference: PubChem BioAssay (EPA / NIEHS)
# Values joined by “and” are separate entries in the source; they are usually repeats but may differ in a detail not shown here. Equal values may be shown once. Inconclusive results are not listed. Active and inactive are the calls of the source. How the source made its calls: active means hit-call score of the fitted dose curve at least 0.9, where 1 is the maximum; inconclusive means response in the unintended direction; inactive means score below 0.9.
# Legend:
# [1] = ACEA_AR_agonist_AUC_viability: ACEA Biosciences xCELLigence Real-Time Cell Analysis on Androgen Receptor Agonism for Viability (AID 2283775);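 on AC50: viability read 80 hours after compound addition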
# Procedure, shortened: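 Read-out is area under the impedance curve at 80 h post-dose in 22Rv1 cells, with DMSO as baseline and signal loss taken as reduced viability. Compounds ran in duplicate from 100 uM final.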
# [2] = ACEA_AR_antagonist_AUC_viability: ACEA Biosciences xCELLigence Real-Time Cell Analysis on Androgen Receptor Antagonism for Viability (AID 2283776);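 further: 22Rv1 human prostate cancer cells growing on impedance electrode plates; area under impedance growth curve at 80 h after dosing as viability; hits lower the growth signal relative to DMSO meaning cytotoxicity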
# Procedure, shortened: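 22Rv1 prostate cells, continuous dosing up to 100 uM final (0.5% DMSO max), duplicate plates. Growth measured by impedance; AUC at 80 h, loss of signal vs DMSO.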
# [3] = ACEA_ER_AUC_viability: ACEA Biosciences xCELLigence Real-Time Cell Analysis on Estrogen Receptor Agonism for Viability (AID 2283782);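 further: continuous compound exposure with impedance area under curve over 80 h; hit means loss of impedance signal meaning reduced cell growth or viability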
# Procedure, shortened: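 T-47D human breast cells in phenol red-free RPMI1640 with 10% charcoal-stripped FBS were dosed with an 8-point 1:4 dilution series from 100 uM top final concentration, in duplicate. Impedance-based growth was followed for 80 h; AUC analysed versus DMSO.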
# [4] = target: zebrafish Estrogen Receptor (ESR1), esr1 (gene 259252) (UniProt P57717); assay: ATG_zfER1_XSP1: Attagene TRANS-FACTORIAL Multi-Species (XSP1) HepG2 Assay for zebrafish Estrogen Receptor (ESR1) (AID 2283772)
# Chain of zebrafish Estrogen Receptor (ESR1), esr1 (gene 259252) (P57717 whole entry, looked up): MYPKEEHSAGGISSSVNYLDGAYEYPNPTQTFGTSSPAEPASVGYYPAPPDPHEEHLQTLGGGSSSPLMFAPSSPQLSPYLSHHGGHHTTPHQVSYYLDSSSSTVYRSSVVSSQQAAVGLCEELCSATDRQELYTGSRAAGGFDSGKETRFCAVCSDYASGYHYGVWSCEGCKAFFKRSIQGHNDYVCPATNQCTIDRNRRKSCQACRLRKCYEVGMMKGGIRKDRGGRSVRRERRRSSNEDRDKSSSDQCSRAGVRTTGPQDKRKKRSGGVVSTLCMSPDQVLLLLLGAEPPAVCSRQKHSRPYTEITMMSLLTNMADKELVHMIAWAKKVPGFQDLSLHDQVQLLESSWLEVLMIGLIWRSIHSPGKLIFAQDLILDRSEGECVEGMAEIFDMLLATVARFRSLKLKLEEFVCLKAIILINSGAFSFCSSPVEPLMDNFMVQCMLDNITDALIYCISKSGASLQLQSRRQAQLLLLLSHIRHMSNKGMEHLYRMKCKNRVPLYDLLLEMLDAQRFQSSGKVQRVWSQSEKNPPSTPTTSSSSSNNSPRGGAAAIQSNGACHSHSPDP
# Description: ATG_XSP1_multi-species_TRANS is a cell-based, multiplexed assay created by modifying the existing Attagene TRANS-FACTORIAL system to include a panel of nuclear receptors from some or all the following species: human (Homo sapiens), mouse (Mus musculus), frog (Xenopus laevis), zebrafish (Danio rerio), chicken (Gallus gallus), and turtle (Chrysemys picta). The ECOTOX-FACTORIAL format uses HepG2, a human liver cell line, with measurements taken at 24 hours after chemical dosing in a 24-well plate. Xsp1 included 3 nM 6-alpha-fluorotestosterone to partially stimulate the androgen receptor.ATG_zfER1_XSP1 is one of 29 assay components measured or calculated from the ATG_XSP1_multi-species_TRANS assay. It is designed to make measurements of mRNA induction, a form of inducible reporter, as detected with fluorescence intensity signals by Reverse transcription polymerase chain reaction (RT-PCR) and Capillary electrophoresis technology.The assay endpoint ATG_zfER1_XSP1 was analyzed in the positive analysis fitting direction relative to DMSO as the negative control and baseline of activity. […] Furthermore, this assay endpoint can be referred to as a primary readout, because this assay has produced multiple assay endpoints where this one serves a reporter gene function. […]
# [5] = system: zebrafish Estrogen Receptor (ESR2B), gene 317733; assay: ATG_zfER2b_XSP1: Attagene TRANS-FACTORIAL Multi-Species (XSP1) HepG2 Assay for zebrafish Estrogen Receptor (ESR2B) (AID 2283773)
# Procedure, shortened: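 HepG2 cells transiently transfected with multiple GAL4-UAS reporter units expressing chimeric zebrafish ER2b-Gal4; 24 h chemical exposure with 3 nM 6-alpha-fluorotestosterone present. Reporter mRNA measured by RT-PCR and capillary electrophoresis; gain of signal fitted versus DMSO.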
# [6] = system: frog Estrogen Receptor (ESR2), gene 100174814; assay: ATG_frER2_XSP1: Attagene TRANS-FACTORIAL Multi-Species (XSP1) HepG2 Assay for frog Estrogen Receptor (ESR2) (AID 2283774)
# Procedure, shortened: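 HepG2 cells transiently transfected with GAL4-UAS multiplexed reporter units expressing chimeric NR-Gal4 proteins; reporter mRNA measured 24 h after dosing by RT-PCR, FAM labeling, HpaI digestion and capillary electrophoresis. Gain-of-signal relative to DMSO; 3 nM 6-alpha-fluorotestosterone present.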
# [7] = system: zebrafish Estrogen Receptor (ESR2A), gene 317734; assay: ATG_zfER2a_XSP1: Attagene TRANS-FACTORIAL Multi-Species (XSP1) HepG2 Assay for zebrafish Estrogen Receptor (ESR2A) (AID 2283778)
# Procedure, shortened: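 HepG2 cells transiently transfected with multiplexed GAL4-UAS reporter units and chimeric NR-GAL4 receptors; 24 h compound exposure with 3 nM 6-alpha-fluorotestosterone present. Reporter mRNA quantified by RT-PCR and capillary electrophoresis, gain-of-signal fitted relative to DMSO.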
# [8] = target: chicken Estrogen Receptor (ESR1), ESR1 (gene 396099) (UniProt P06212); assay: ATG_chERa_XSP1: Attagene TRANS-FACTORIAL Multi-Species (XSP1) HepG2 Assay for chicken Estrogen Receptor (ESR1) (AID 2283779)
# Chain of chicken Estrogen Receptor (ESR1), ESR1 (gene 396099) (P06212 whole entry, looked up, the tested form may be a part): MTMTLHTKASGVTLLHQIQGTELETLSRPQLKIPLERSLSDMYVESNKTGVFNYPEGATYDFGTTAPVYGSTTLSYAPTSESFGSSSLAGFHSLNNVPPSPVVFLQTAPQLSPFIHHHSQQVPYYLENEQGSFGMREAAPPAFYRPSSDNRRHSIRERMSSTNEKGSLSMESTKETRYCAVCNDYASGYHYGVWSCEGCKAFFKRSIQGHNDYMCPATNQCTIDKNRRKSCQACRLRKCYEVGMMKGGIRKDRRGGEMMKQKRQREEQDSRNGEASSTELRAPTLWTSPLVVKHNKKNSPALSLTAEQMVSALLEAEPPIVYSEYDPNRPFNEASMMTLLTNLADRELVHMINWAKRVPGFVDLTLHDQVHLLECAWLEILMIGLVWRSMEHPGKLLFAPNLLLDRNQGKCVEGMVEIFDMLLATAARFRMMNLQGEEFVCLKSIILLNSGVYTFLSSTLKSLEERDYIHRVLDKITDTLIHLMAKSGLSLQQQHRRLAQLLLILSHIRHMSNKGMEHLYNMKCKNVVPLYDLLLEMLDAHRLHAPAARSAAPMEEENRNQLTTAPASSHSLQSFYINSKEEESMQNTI
# Procedure, shortened: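 HepG2 cells transiently transfected with multiplexed GAL4-UAS reporter units expressing chimeric NR-Gal4 proteins; 3 nM 6-alpha-fluorotestosterone present. Reporter mRNA measured 24 h after dosing by RT-PCR, FAM labelling, HpaI digest and capillary electrophoresis; gain of signal versus DMSO.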
# [9] = target: Estrogen receptor (Homo sapiens) (UniProt P03372); assay: ATG_hERa_XSP1: Attagene TRANS-FACTORIAL Multi-Species (XSP1) HepG2 Assay for human Estrogen Receptor (ESR1) (AID 2283780)
# Chain of Estrogen receptor (Homo sapiens) (P03372 whole entry, looked up, the tested form may be a part): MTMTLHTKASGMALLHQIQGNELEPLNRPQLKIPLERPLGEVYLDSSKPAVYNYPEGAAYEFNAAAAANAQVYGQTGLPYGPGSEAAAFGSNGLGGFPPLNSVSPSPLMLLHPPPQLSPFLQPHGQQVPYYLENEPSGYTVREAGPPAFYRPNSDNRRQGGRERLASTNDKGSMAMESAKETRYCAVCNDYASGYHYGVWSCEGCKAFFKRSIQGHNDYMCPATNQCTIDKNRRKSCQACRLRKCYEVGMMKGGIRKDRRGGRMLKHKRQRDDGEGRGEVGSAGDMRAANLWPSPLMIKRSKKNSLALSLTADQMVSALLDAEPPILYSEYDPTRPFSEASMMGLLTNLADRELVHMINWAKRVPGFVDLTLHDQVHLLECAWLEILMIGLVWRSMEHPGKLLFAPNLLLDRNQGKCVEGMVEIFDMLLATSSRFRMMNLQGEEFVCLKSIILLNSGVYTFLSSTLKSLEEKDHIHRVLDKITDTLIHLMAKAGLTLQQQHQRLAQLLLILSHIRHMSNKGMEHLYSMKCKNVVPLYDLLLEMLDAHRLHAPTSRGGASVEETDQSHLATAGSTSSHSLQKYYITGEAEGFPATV
# Procedure, shortened: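 HepG2 cells transiently transfected with GAL4-UAS reporter units and chimeric NR-Gal4 constructs; 24 h after dosing, reporter mRNA quantified by RT-PCR and capillary electrophoresis. Medium contained 3 nM 6-alpha-fluorotestosterone; activity fitted as gain-of-signal versus DMSO.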
# [10] = system: turtle Estrogen Receptor (ESR1), gene 101933533; assay: ATG_trERa_XSP1: Attagene TRANS-FACTORIAL Multi-Species (XSP1) HepG2 Assay for turtle Estrogen Receptor (ESR1) (AID 2283781)
# Procedure, shortened: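 HepG2 cells transiently transfected with GAL4-UAS reporter units and chimeric NR-Gal4 constructs, dosed for 24 h with 3 nM 6-alpha-fluorotestosterone present. Reporter mRNA was quantified by RT-PCR, fluorescent labelling and capillary electrophoresis, with gain of signal fitted relative to DMSO.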
smiles,measurement,setting,value
CO/N=C(/C(=O)OC)c1ccccc1COc1ccccc1C,outcome,[1],inactive
same,outcome,[2],inactive
CCC1(c2ccccc2)C(=O)N=C(O)NC1=O (configuration not stated),outcome,[1],inactive
same,outcome,[2],inactive
CCOc1ccc(C(C)(C)COCc2cccc(Oc3ccccc3)c2)cc1,outcome,[1],inactive
same,AC50,[2],50 µM (active)
O=P1(N(CCCl)CCCl)NCCCO1 (configuration not stated),outcome,[1],inactive
same,outcome,[2],inactive
CCCCN(CC)C(=O)SCCC,outcome,[1],inactive
same,outcome,[2],inactive
CCCCOCCOP(=O)(OCCOCCCC)OCCOCCCC,outcome,[1],inactive
same,outcome,[2],inactive
CCCCOCC1CO1 (configuration not stated),outcome,[1],inactive
same,outcome,[2],inactive
same,outcome,[3],inactive
CCNc1nc(Cl)nc(NC(C)(C)C)n1,outcome,[1],inactive
same,outcome,[2],inactive
c1cc2c3c(cccc3c1)CC2,outcome,[1],inactive
same,outcome,[2],inactive
Nc1cc2c3c(c1)C(c1ccccc1)=N[C@@H](NC(=O)c1cccnc1)C(=O)N3CC2,outcome,[1],inactive
same,outcome,[2],inactive
same,outcome,[3],inactive
ClC(Cl)(Cl)c1ccccc1,outcome,[1],inactive
same,outcome,[2],inactive
CC(C)(C)N(NC(=O)c1ccc(Cl)cc1)C(=O)c1ccccc1,outcome,[1],inactive
same,outcome,[2],inactive
CCCCN(CCCC)N=O,outcome,[1],inactive
same,outcome,[2],inactive
same,outcome,[3],inactive
O=C(O)C1C(C(=O)O)C2(Cl)C(Cl)=C(Cl)C1(Cl)C2(Cl)Cl (configuration not stated),outcome,[1],inactive
same,outcome,[2],inactive
O=[N+]([O-])c1ccc(Cl)c(Cl)c1,outcome,[1],inactive
same,outcome,[2],inactive
O=[N+]([O-])c1ccccc1,outcome,[1],inactive
same,outcome,[2],inactive
[N-]=[N+]=[N-],outcome,[1],inactive
same,AC50,[2],50 µM (active)
O=C(O)CF,outcome,[1],inactive
same,outcome,[2],inactive
same,outcome,[3],inactive
O=C(O)C(Cl)Cl,outcome,[1],inactive
same,outcome,[2],inactive
CCOP(=S)(OCC)SCSCC,AC50,[1],83.4 µM (active)
same,outcome,[2],inactive
O=S(=O)(c1ccc(O)cc1)c1ccc(O)cc1,outcome,[1],inactive
OCC1CO1 (configuration not stated),outcome,[1],inactive
same,outcome,[2],inactive
ClC(Cl)c1ccccc1,outcome,[1],inactive
same,outcome,[2],inactive
CCOC(=O)c1ccccc1N,outcome,[1],inactive
CCCN(CCC)c1c([N+](=O)[O-])cc(C(C)C)cc1[N+](=O)[O-],AC50,[1],45.2 µM (active)
same,AC50,[2],58.7 µM (active)
same,AC50,[3],87.3 µM (active)
CCOP(=S)(Oc1ccc([N+](=O)[O-])cc1)c1ccccc1 (configuration not stated),AC50,[1],50 µM (active)
same,AC50,[2],14.9 µM (active)
CCC(C)(C)c1ccc(O)cc1,AC50,[1],67 µM (active)
same,AC50,[2],71.7 µM (active)
same,AC50,[3],88.4 µM (active)
O=P(Oc1ccccc1)(Oc1ccccc1)Oc1ccccc1,outcome,[4],inactive
same,AC50,[5],5.84 µM (active)
same,AC50,[6],2.77 µM (active)
same,outcome,[7],inactive
same,AC50,[8],0.8 µM (active)
same,AC50,[9],0.991 µM (active)
same,AC50,[10],1.66 µM (active)
same,AC50,[3],86.8 µM (active)
CCCCCCCc1ccc(O)cc1,AC50,[1],29.2 µM (active)
same,AC50,[2],50 µM (active)
same,AC50,[3],28 µM (active) and 26.6 µM (active) and 27.7 µM (active)
O=P(OCC(Br)CBr)(OCC(Br)CBr)OCC(Br)CBr (configuration not stated),AC50,[1],23.3 µM (active)
same,outcome,[2],inactive
same,outcome,[3],inactive
Cc1cccc(N)c1,outcome,[1],inactive
same,outcome,[2],inactive
FC(F)(F)C(F)(C(F)(F)F)C(F)(F)C(F)(F)CC1CO1 (configuration not stated),outcome,[3],inactive
CC(Cl)(Cl)C(=O)O,outcome,[2],inactive
FC(F)(F)c1ccc(Cl)cc1,outcome,[2],inactive
Cc1ccc(N)cc1N,outcome,[2],inactive
C=CC(=O)OCC(CC)(COC(=O)C=C)COC(=O)C=C,AC50,[3],10.1 µM (active)
CSC(C)(C)C=NO,outcome,[1],inactive
same,outcome,[2],inactive
same,outcome,[3],inactive
CC1(C)CN=C(NN=C(/C=C/c2ccc(C(F)(F)F)cc2)/C=C/c2ccc(C(F)(F)F)cc2)NC1,AC50,[1],12.6 µM (active)
same,AC50,[2],11.1 µM (active)
same,AC50,[3],2.02 µM (active)
CCCCc1ccc(O)cc1,outcome,[1],inactive
same,AC50,[2],8.13 µM (active)
same,AC50,[3],82.5 µM (active)
CN(C)C(=O)Cl,outcome,[2],inactive
CCCCC(CC)COC(=O)c1c(Br)c(Br)c(Br)c(Br)c1C(=O)OCC(CC)CCCC (configuration not stated),outcome,[2],inactive
COC(N)=O,outcome,[2],inactive
same,outcome,[3],inactive
CC1=C(C(=O)Nc2ccccc2)S(=O)(=O)CCO1,AC50,[3],28.6 µM (active)
ClC1=C(Cl)C2(Cl)C3C(Cl)C(Cl)CC3C1(Cl)C2(Cl)Cl (configuration not stated),AC50,[1],11.9 µM (active)
same,AC50,[2],13.6 µM (active)
same,AC50,[3],91.7 µM (active)
CCCCN(CCCC)SN(C)C(=O)Oc1cccc2c1OC(C)(C)C2,AC50,[1],57.4 µM (active)
same,AC50,[2],49.2 µM (active)
same,AC50,[3],79.2 µM (active)
O=C(CBr)OCc1ccccc1,outcome,[1],inactive
same,outcome,[3],inactive
O=S1(=O)OCC2C(CO1)C1(Cl)C(Cl)=C(Cl)C2(Cl)C1(Cl)Cl (configuration not stated),outcome,[2],inactive
same,AC50,[3],83 µM (active)
COC(=O)C(F)(F)C(F)(F)OC(F)(C(F)(F)F)C(F)(F)OC(F)=C(F)F (configuration not stated),outcome,[3],inactive
Cc1ccc([N+](=O)[O-])cc1C,outcome,[1],inactive
same,outcome,[2],inactive
same,outcome,[3],inactive
